Compound activity from PubChem BioAssay.
The list is not random: actives were taken first. Their share in the collection is about 1.3%.
SRC1 inh: inhibits human SRC1 coactivator; Q15788; HEK293 GAL4-SRC1 luciferase reporter, luminescence; inhibition, % at 3.6 µM; 360,000 tested, 0.12% active; AID 588354;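 active = inhibition above the campaign mean plus 3 SD, with each screening campaign given its own cutoff, cut at about 60% in these data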
SRC2 inh: human SRC2 (NCOA2) inhibition; Q15596; HEK293 GAL4-SRC2 luciferase reporter, luminescence; inhibition, % at 9 µM; 370,000 tested, 0.17% active;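 active = inhibition above the mean inhibition of all tested compounds plus 3 SD, set per campaign, cut at about 52% in these data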
LRH-1 inv ag: suppresses constitutive activity of human LRH-1. O00482. inhibition, % at 3.6 µM. AID 602396. 360,000 tested, 0.13% active. HEK293T StAR-luciferase reporter, LRH-1 transfected, 24 h;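 active = inhibition above the mean inhibition of all tested compounds plus 3 SD, cut at about 73% in these data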
Gli-Sufu block: blocks Gli-Sufu signaling in a luciferase reporter; Sufu-KO-LIGHT fibroblasts, Gli luciferase reporter luminescence; inhibition, % at 5 µM; 340,000 tested, 0.74% active; AID 588413;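 active = inhibition above about 55%, limit read from the data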
NR2F2 inh: blocks human COUP-TFII nuclear receptor; HEK293T NGFI-A luciferase reporter, luminescence; inhibition, % at 8.6 µM; 370,000 tested, 0.7% active; AID 686940;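 active = inhibition above a per-plate cutoff, mean inhibition of test wells between control levels plus 3 SD, cut at about 38% in these data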;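 also: cells cotransfected with COUP-TFII expression vector driving the NGFI-A reporter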
Target sequence (P24468 whole entry, looked up): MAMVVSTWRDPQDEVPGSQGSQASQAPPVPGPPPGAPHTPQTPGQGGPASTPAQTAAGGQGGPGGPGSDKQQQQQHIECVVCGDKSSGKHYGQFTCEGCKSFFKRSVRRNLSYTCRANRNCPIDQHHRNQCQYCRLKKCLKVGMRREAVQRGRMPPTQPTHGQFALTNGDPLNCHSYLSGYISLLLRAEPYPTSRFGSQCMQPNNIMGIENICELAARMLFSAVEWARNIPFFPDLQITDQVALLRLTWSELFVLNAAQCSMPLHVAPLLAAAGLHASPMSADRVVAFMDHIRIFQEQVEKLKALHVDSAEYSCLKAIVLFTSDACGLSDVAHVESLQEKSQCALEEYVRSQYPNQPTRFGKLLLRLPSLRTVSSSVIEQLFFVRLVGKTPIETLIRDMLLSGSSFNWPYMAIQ
NCOA3 inh: inhibits human SRC3 coactivator; 360,000 tested, 0.17% active; HEK293 GAL4-SRC3 luciferase reporter, luminescence; inhibition, % at 3.6 µM;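 active = inhibition above a per-campaign cutoff, the mean of all compounds plus 3 SD, cut at about 60% in these data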;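 also: higher means less SRC3-driven luciferase light from the GAL4 reporter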
VP16 Luc counter: counter-screen for COUP-TFII antagonists: inhibitors of VP16 | 2,500 tested, 25% active | inhibition, % at 8.5 µM | AID 687007 | HEK293 Gal4-VP16 luciferase reporter, luminescence | shares compounds with NR2F2 inh; in the data active = inhibition above about 13%
COUP-TFII conf: COUP-TFII (NR2F2) inhibition, confirmation assay. shares compounds with NR2F2 inh. HEK293 NGFI-A luciferase reporter, luminescence. inhibition, % at 8.5 µM. 2,500 tested, 45% active. AID 687008;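 active = mean inhibition over three repeats above a set limit taken from the earlier primary screen, cut at about 38% in these data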
Each line names hits and unclear results; the compound was inactive in the other large screens (follow-up assays come after a bar, where shown).

Cc1cc(C)n(-c2ccc(C(=O)Nc3ccc4c(c3)OCO4)cc2)n1	none
CC1(C)Oc2cc3oc(-c4cc(O)cc(O)c4)cc3cc2CC1O (stereo unspecified)	NR2F2 inh 41 | VP16 Luc counter inactive | COUP-TFII conf inactive
O=C(Nc1ccccc1)Nc1cc(OCC(F)(F)F)cc(OCC(F)(F)F)c1	NR2F2 inh 67.2, NCOA3 inh 66.9 | VP16 Luc counter inactive | COUP-TFII conf inactive
COc1ccc(CN2CCN(C(=O)c3ccc(S(=O)(=O)N4CCCCCC4)cc3)CC2)cc1F	NR2F2 inh 53 | VP16 Luc counter inactive | COUP-TFII conf inactive
CCC(C)CNC(=O)CN1C(=O)C2CCCCN2C(=O)c2ccccc21 (stereo unspecified)	none (no result: SRC1 inh, LRH-1 inv ag, Gli-Sufu block, NCOA3 inh)
CCOC(=O)N1CCN(C(=O)C[C@@H]2C(=O)N3CCCC4=C3[C@@]2(C(=O)OCC)CCC4)CC1	none (no result: SRC1 inh, LRH-1 inv ag, Gli-Sufu block, NCOA3 inh)
COc1ccc(C(=O)Nc2ccc(Cl)c(S(=O)(=O)Nc3ccccc3OC)c2)cc1	NR2F2 inh 63 | VP16 Luc counter inactive | COUP-TFII conf 67
COC(=O)[C@]12C[C@H](CC(=O)N3CCN(C(=O)C4CC4)CC3)C(=O)N(CCc3ccc(OC)c(OC)c3)C1=C[C@H](C1CCCC1)O[C@@H]2C	none (no result: SRC1 inh, LRH-1 inv ag, Gli-Sufu block, NCOA3 inh)
Cc1c(C(=O)N2CCC(C)CC2)oc2ccc3c(c12)C(O)CC1(CCCCC1)O3 (stereo unspecified)	NR2F2 inh 38 | VP16 Luc counter inactive | COUP-TFII conf inactive
CCCCCCCCCCn1ccc(=N)cc1	LRH-1 inv ag 86, Gli-Sufu block 88, NR2F2 inh 82, NCOA3 inh 71 | VP16 Luc counter 13 | COUP-TFII conf 79
O=C(Nc1ccc(Cl)c(Cl)c1)c1cccc(S(=O)(=O)NCc2cccnc2)c1	NR2F2 inh 53 | VP16 Luc counter inactive | COUP-TFII conf inactive
COc1cc2nc(=S)n3[nH]c(COc4ccccc4C)nc3c2cc1OC	none
COC(=O)c1cc(-c2cc(Cl)cc(Cl)c2)c(=O)n2c1CCC2	none (no result: SRC1 inh, LRH-1 inv ag, Gli-Sufu block, NCOA3 inh)
Cc1cc(C)n2nc(SCc3cccc(S(=O)(=O)N(C)C)c3)nc2n1	none
O=C(NCCCN1CCOCC1)c1cc(-c2ccc(Cl)c(Cl)c2)on1	none
COc1cccc(CNc2nc3cc(-c4ccsc4)sc3c(=O)n2C)c1OC	NR2F2 inh 66 (no result: Gli-Sufu block) | VP16 Luc counter inactive | COUP-TFII conf 46
CCN(CC)S(=O)(=O)c1cccc(NC(=O)c2ccc(-n3nc(C)cc3C)cc2)c1	NR2F2 inh 64.8 | VP16 Luc counter inactive | COUP-TFII conf inactive
COc1ccc2c(c1)CCCN2C(=O)C1CCCN(S(=O)(=O)c2ccc(Cl)s2)C1 (stereo unspecified)	none (no result: SRC1 inh, LRH-1 inv ag, Gli-Sufu block, NCOA3 inh)
Cc1ccc(S(=O)(=O)n2ccc(-c3c(-c4ccc(Cl)cc4)noc3C)n2)cc1	none (no result: SRC1 inh, LRH-1 inv ag, Gli-Sufu block, NCOA3 inh)
COc1ccc(-c2nnc(SCC(=O)Nc3ccc(S(=O)(=O)Nc4cc(C)nc(C)n4)cc3)n2-c2ccc(OC)cc2)cc1	none (no result: SRC1 inh, LRH-1 inv ag, Gli-Sufu block, NCOA3 inh)
O=C(Nc1nc2cc3c(cc2s1)OCO3)C1=COCCO1	NR2F2 inh 54 | VP16 Luc counter inactive | COUP-TFII conf inactive
COC1=C[C@H](C(=O)NCCNC(C)=O)[C@@]2(C)Cc3ccccc3[C@H]2CC1=O	none (no result: SRC1 inh, LRH-1 inv ag, Gli-Sufu block, NCOA3 inh)
CN(C)C(=O)c1ccc(NC(=O)c2cccc(S(=O)(=O)N3CCCc4ccccc43)c2)cc1	NR2F2 inh 39 | VP16 Luc counter inactive | COUP-TFII conf inactive
COc1ccc(-c2cn3c(C)c(C(=O)Nc4cccc(NC(C)=O)c4)sc3n2)cc1	NR2F2 inh 59.1 | VP16 Luc counter inactive | COUP-TFII conf inactive
CN(CCO)c1cccc2c1S(=O)(=O)N(Cc1cn(Cc3cccc(F)c3)nn1)Cc1ccccc1O2	none (no result: SRC1 inh, LRH-1 inv ag, Gli-Sufu block, NCOA3 inh)
